Out of some 5,500 compounds screened, about 2,000 (36%) were called active. About 18% were inconclusive and are not listed. This is one part of the list. A number with no mark means an inactive call. Cut-off read from the data, not from the text of the source: active = normalized growth mostly below about 0.91 (no sharp cut-off); inconclusive = no clear call, values can overlap the other calls; inactive = mostly above about 0.92.
Assay: chemical genetic growth profiling, strain panel (AID 1159580);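 note: tested at 20 µM; growth read once vehicle control cultures reached saturation at 30 °C; 1 = growth at the plate median or of vehicle wells; lower values mean less growth of the strain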
Details: S. cerevisiae deletion strains, growth OD
[1] = locus YAL013W, strain DEP1, hits give low values
[2] = locus YAL040C, strain CLN3, hits give low values
[3] = locus YCL061C, strain MRC1 (second series), hits give low values
[4] = locus YDR150W, strain NUM1, hits give low values
[5] = locus YER002W, strain NOP16, hits give low values
[6] = locus YHR030C, strain SLT2, hits give low values
[7] = locus YHR079C, strain IRE1, hits give low values
[8] = locus YJL095W, strain BCK1, hits give low values
[9] = locus YJR066W, strain TOR1, hits give low values
[10] = locus YJR075W, strain HOC1, hits give low values
[11] = locus YLR113W, strain HOG1, hits give low values
[12] = locus YNL153C, strain GIM3, hits give low values
[13] = locus YNL175C, strain NOP13, hits give low values
[14] = locus YNL183C, strain NPR1, hits give low values
[15] = locus YNL197C, strain WHI3, hits give low values
[16] = locus YNL224C, strain SQS1, hits give low values
[17] = locus YOR083W, strain WHI5 (second series), hits give low values
[18] = locus YOR231W, strain MKK1, hits give low values
[19] = locus YPL055C, strain LGE1, hits give low values
[20] = locus YPL256C, strain CLN2, hits give low values

Work on `N=C(N)SCCN` yielded a normalized growth [1] of 1.06, a normalized growth (locus YAL021C, strain ccr4, hits give low values) of 0.98 and a normalized growth (locus YAL026C, strain drs2, hits give low values) of 1. The normalized growth (locus YAL030W, strain snc1, hits give low values) was 1.01, the normalized growth [2] was 1.05 and the normalized growth (locus YBL061C, strain skt5, hits give low values) was 1.01. It also gave a normalized growth (locus YBR009C, strain hhf1, hits give low values) of 1, a normalized growth (locus YBR023C, strain chs3, hits give low values) of 1 and a normalized growth (locus YBR171W, strain sec66, hits give low values) of 1.01. It also gave a normalized growth (locus YBR231C, strain swc5, hits give low values) of 0.992, a normalized growth (locus YBR279W, strain paf1, hits give low values) of 0.998 and a normalized growth (locus YCL011C, strain gbp2, hits give low values) of 1.01. For the same molecule, the normalized growth (locus YCL016C, strain dcc1, hits give low values) was 0.999, the normalized growth [3] was 0.995 and the normalized growth (locus YCL061C, strain MRC1, hits give low values) was 1.01. It also gave a normalized growth (locus YCL069W, strain vba3, hits give low values) of 1.01, a normalized growth (locus YCR088W, strain abp1, hits give low values) of 1 and a normalized growth (locus YDL005C, strain med2, hits give low values) of 0.997. For the same molecule, the normalized growth (locus YDL040C, strain nat1, hits give low values) was 0.998, the normalized growth (locus YDR001C, strain nth1, hits give low values) was 1.01 and the normalized growth (locus YDR069C, strain doa4, hits give low values) was 0.999. The normalized growth (locus YDR137W, strain rgp1, hits give low values) was 1, the normalized growth [4] was 1.02 and the normalized growth (locus YDR159W, strain sac3, hits give low values) was 0.995. For the same molecule, the normalized growth (locus YDR195W, strain ref2) was 0.941, the normalized growth (locus YDR297W, strain sur2, hits give low values) was 1.01 and the normalized growth (locus YDR334W, strain swr1, hits give low values) was 1. It also gave a normalized growth (locus YDR335W, strain msn5, hits give low values) of 1, a normalized growth (locus YDR392W, strain spt3, hits give low values) of 0.856 and a normalized growth (locus YEL003W, strain gim4, hits give low values) of 1.01. The normalized growth (locus YEL037C, strain rad23, hits give low values) was 0.996, the normalized growth (locus YEL061C, strain CIN8 (second series), hits give low values) was 1 and the normalized growth [5] was 0.986. It also gave a normalized growth (locus YER015W, strain faa2, hits give low values) of 1.01, a normalized growth (locus YER016W, strain bim1, hits give low values) of 1 and a normalized growth (locus YER111C, strain swi4, hits give low values) of 1. For the same molecule, the normalized growth (locus YER155C, strain BEM2 (second series), hits give low values) was 0.985, the normalized growth (locus YFR010W, strain ubp6, hits give low values) was 1.01 and the normalized growth (locus YGL167C, strain pmr1, hits give low values) was 1.01. The normalized growth (locus YGL173C, strain kem1, hits give low values) was 1, the normalized growth (locus YGL227W, strain vid30, hits give low values) was 1 and the normalized growth (locus YGL240W, strain doc1, hits give low values) was 0.985. It also gave a normalized growth (locus YGL253W, strain hxk2, hits give low values) of 1.01, a normalized growth (locus YGR078C, strain PAC10, hits give low values) of 0.994 and a normalized growth (locus YHR013C, strain ard1, hits give low values) of 0.969. The normalized growth (locus YHR027C, strain rpn1, hits give low values) was 1.01, the normalized growth [6] was 1.07 and the normalized growth [7] was 1.07. The normalized growth (locus YHR142W, strain chs7, hits give low values) was 1.01, the normalized growth (locus YJL092W, strain hpr5, hits give low values) was 0.998 and the normalized growth (locus YJL095W, strain BCK1 (second series), hits give low values) was 0.998. The normalized growth [8] was 1.04, the normalized growth (locus YJL115W, strain asf1, hits give low values) was 0.99 and the normalized growth (locus YJL129C, strain trk1, hits give low values) was 1.03. For the same molecule, the normalized growth (locus YJL154C, strain vps35, hits give low values) was 0.997, the normalized growth (locus YJL164C, strain tpk1, hits give low values) was 1.01 and the normalized growth (locus YJL166W, strain qcr8, hits give low values) was 1.01. It also gave a normalized growth (locus YJL187C, strain SWE1, hits give low values) of 1, a normalized growth [9] of 0.976 and a normalized growth [10] of 1.01. The normalized growth (locus YKL160W, strain elf1, hits give low values) was 0.996, the normalized growth (locus YKR026C, strain gcn3, hits give low values) was 1 and the normalized growth (locus YKR091W, strain srl3, hits give low values) was 1. For the same molecule, the normalized growth (locus YLL001W, strain dnm1, hits give low values) was 0.999, the normalized growth (locus YLL026W, hits give low values) was 0.999 and the normalized growth (locus YLL041C, strain sdh2, hits give low values) was 1. The normalized growth (locus YLR027C, strain aat2, hits give low values) was 1.01, the normalized growth [11] was 1.03 and the normalized growth (locus YLR221C, strain rsa3, hits give low values) was 1. It also gave a normalized growth (locus YLR258W, strain gsy2, hits give low values) of 1, a normalized growth (locus YLR262C, strain YPT6 (second series), hits give low values) of 0.991 and a normalized growth (locus YLR320W, strain mms22, hits give low values) of 0.997. For the same molecule, the normalized growth (locus YLR342W, strain FKS1, hits give low values) was 1.01, the normalized growth (locus YLR357W, strain rsc2, hits give low values) was 0.833 (active) and the normalized growth (locus YLR370C, strain arc18, hits give low values) was 1.01. For the same molecule, the normalized growth (locus YLR384C, strain iki3, hits give low values) was 1, the normalized growth (locus YML120C, strain ndi1, hits give low values) was 0.999 and the normalized growth (locus YMR058W, strain fet3, hits give low values) was 1. The normalized growth (locus YMR125W, strain sto1, hits give low values) was 0.993, the normalized growth (locus YMR129W, hits give low values) was 1.02 and the normalized growth (locus YMR205C, strain PFK2, hits give low values) was 1.01. For the same molecule, the normalized growth (locus YMR231W, strain pep5, hits give low values) was 0.998, the normalized growth (locus YMR263W, strain SAP30, hits give low values) was 1.01 and the normalized growth (locus YMR307W, strain GAS1, hits give low values) was 1.02. It also gave a normalized growth (locus YNL071W, strain lat1, hits give low values) of 1, a normalized growth (locus YNL128W, strain TEP1, hits give low values) of 0.987 and a normalized growth [12] of 1. The normalized growth [13] was 0.991, the normalized growth [14] was 0.989 and the normalized growth [15] was 0.992. For the same molecule, the normalized growth (locus YNL209W, strain ssb2, hits give low values) was 1.01, the normalized growth [16] was 1.01 and the normalized growth (locus YNL248C, strain rpa49, hits give low values) was 1.01. It also gave a normalized growth (locus YNL322C, strain KRE1 (second series), hits give low values) of 0.998, a normalized growth (locus YNR049C, strain mso1, hits give low values) of 1 and a normalized growth (locus YOR001W, strain rrp6, hits give low values) of 0.995. It also gave a normalized growth (locus YOR070C, strain gyp1, hits give low values) of 0.989, a normalized growth (locus YOR080W, strain dia2, hits give low values) of 0.996 and a normalized growth [17] of 0.997. It also gave a normalized growth (locus YOR083W, strain WHI5, hits give low values) of 0.995, a normalized growth (locus YOR106W, strain vam3, hits give low values) of 1.04 and a normalized growth [18] of 1.05. It also gave a normalized growth (locus YOR265W, strain rbl2, hits give low values) of 1.01, a normalized growth (locus YOR270C, strain vph1, hits give low values) of 1.06 and a normalized growth (locus YOR290C, strain snf2, hits give low values) of 0.956. The normalized growth (locus YPL051W, strain arl3, hits give low values) was 0.994, the normalized growth [19] was 1.01 and the normalized growth (locus YPL078C, strain atp4, hits give low values) was 1.01. For the same molecule, the normalized growth (locus YPL106C, strain sse1, hits give low values) was 1, the normalized growth (locus YPL240C, strain hsp82, hits give low values) was 1.02 and the normalized growth [20] was 1.12.

Work on `CN(C)CCCSC(=N)N` yielded a normalized growth [6] of 0.951, a normalized growth [7] of 0.968 and a normalized growth [8] of 0.963. It also gave a normalized growth [9] of 0.903, a normalized growth [11] of 0.982 and a normalized growth [14] of 0.92. It also gave a normalized growth [18] of 0.966 and a normalized growth [20] of 0.978.

With `N=C(N)SCCc1ccc(CCSC(=N)N)cc1` the normalized growth [1] was 1.01, the normalized growth [2] was 1 and the normalized growth [3] was 0.996. The normalized growth [4] was 1, the normalized growth (locus YDR363W, strain ESC2, hits give low values) was 1.04 and the normalized growth [5] was 0.996. For the same molecule, the normalized growth [10] was 0.987, the normalized growth [12] was 0.964 and the normalized growth [13] was 1. The normalized growth [15] was 1.03, the normalized growth [16] was 1.02 and the normalized growth (locus YNL322C, strain KRE1, hits give low values) was 1. It also gave a normalized growth [17] of 0.995 and a normalized growth [19] of 1.02.

From PubChem BioAssay AID1159580 (chemical genetic matrix, 2015)
